# ATXN2 expr inh – inhibitors of ATXN2 expression | 360,000 compounds, 0.72% hits | Potency, µM (highest dose often 57 µM), for the others: top-dose activity change, negative = inhibition, actives largely listed as inhibitors | AID 1745845 | HEK-293 ATXN2-luciferase reporter, luminescence, 24 h; further: potency means the concentration at half of the fitted maximal effect; on the % scale 0 is the no-effect control and ±100 the full control effect; nearly all actives have a fitted effect of over 55% in size
#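 ATXN2-luciferase reporter cells (luciferase flanked by upstream and downstream ATXN2 gene portions) were treated 24 h at 37 °C with compounds at up to 57 uM. SteadyGlo luminescence gave expression; GF-AFC fluorescence gave viability.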
# PINK1 expr mod – changes PINK1 expression; PINK1 immunofluorescence, high-content cytometry, 24 h; Potency, µM (titrated, usually from 76.6 µM), for the others: top-dose activation (PINK1 increase), actives largely listed as activators; 410,000 compounds, 0.2% hits; active means well fitted activation curve with a large enough effect; inconclusive means small, poorly fitted or top-dose-only effect; cell line not stated here; further: potency means the concentration at half of the fitted maximal effect; % of control where 0% means no effect; nearly all actives have a fitted effect of over 65% in size
#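 Decision-based qHTS: stable cells, 24 h exposure to five compound concentrations, CCCP as control. Fixed cells stained for PINK1 plus nuclear, mitochondrial and cell markers, cytometer read.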
# IL-1B inflam inh – inflammasome signaling inhibition, IL-1 beta readout | THP-1 LPS/ATP IL-1B secretion, AlphaLISA, 16 h; hits give low values | activity change, % at 57.5 µM | 360,000 compounds, 4.7% hits | AID 743279; in the data active means activity change below about -50%; inconclusive means mostly about -30% to -49%; further: on the % scale 0 is the no-effect control and ±100 the full control effect
#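 THP-1 cells pretreated 1 hr with compounds (up to 57.5 uM final), then stimulated with LPS (250 ng/mL final) plus ATP (1.25 mM final); secreted IL-1B measured by AlphaLISA after 16 hr, decreased signal indicating inhibition.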
# SW480 rereplic – DNA re-replication induction in SW480 cells | SW480 DNA re-replication, Hoechst DNA content imaging, 48 h | Potency, µM (highest dose often 46.1 µM), for inactives: at the highest dose re-replication activation, actives largely listed as activators | 340,000 compounds, 1.8% hits; further: potency means the concentration at half of the fitted maximal effect; % of control where 0% means no effect; nearly all actives have a fitted effect of over 55% in size
#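 Image-based read-out: total Hoechst fluorescence of nuclei (405 nm excitation, 500-530 nm emission), with hits raising the fraction of high-intensity nuclei. SW480 colon cells incubated 48 hr with compounds at 37 C.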
# MCF10A rereplic – induces DNA re-replication in MCF 10a normal breast cells | MCF 10A DNA re-replication, Hoechst nuclear intensity, 48 h | 350,000 compounds, 2.9% hits | Potency, µM (doses to about 46.1 µM), for the others: top-dose activity, positive = re-replication, actives largely listed as activators; further: potency means the concentration at half of the fitted maximal effect; % of control where 0% means no effect; nearly all actives have a fitted effect of over 50% in size
# S2 tox – cell viability loss in ATXN counter-screen; S2 cells (HEK-293 line with an ATXN2-luciferase reporter) viability, CellTiter-Fluor protease fluorescence, 24 h; Potency, µM (titrated, usually from 56.7 µM), most hits filed as cytotoxic; 400,000 compounds, 0.49% hits; further: potency means the concentration at half of the fitted maximal effect; nearly all actives have a fitted effect of over 40% in size
# * hit, by the source's call; i = inactive; u = inconclusive; x = not tested or not shown; [ ] = remark or other dose. Rows were chosen to be rich in hits. Some 7.1% of all compounds tested hit in one or more screens of this group. Unless noted, the call rests on the fitted dose curve; in most records, active means well fitted curve in the direction sought with a large enough effect; inconclusive means small, poorly fitted or top-dose-only effect, or another doubt; inactive means no such curve, though single readings can be large; an effect the other way counts as inactive or inconclusive.
SMILES,ATXN2 expr inh,PINK1 expr mod,IL-1B inflam inh,SW480 rereplic,MCF10A rereplic,S2 tox
COc1cc(/C(C)=N/N2CCN(c3ccccc3OC)CC2)ccc1O,13.3%,1.6%,-0.2,-32.7%,3.66µM*,i
CC(C)c1ccc(NC(=O)Nc2nc(C(C)N)cs2)cc1 (stereo unspecified),u,0.3%,u,x,x,x
Oc1ccc(/C=N/Nc2cc(N3CCOCC3)nc(N3CCOCC3)n2)cc1O,-19.8%,-1.0%,25.2,13.7%,21.4%,i
CC(=O)Nc1ccc(Nc2ncnc3c2cnn3-c2ccccc2)cc1,44.5%,22.1%[38.3 µM],-16.4,-1.7%,24.2%,i
COc1cc(NC(=O)c2cccc(C)c2)c(OC)cc1NC(=O)CN1CCCCC1,-12.0%[11.3 µM],1.1%,-62.2*,6.8%,11.4%,i
O=C(Nc1cccc([N+](=O)[O-])c1)c1ccncc1,5.4%,2.8%,21.8,-2.8%,-0.8%,i
CN(C)c1ccc(NC(=O)Nc2nc(C(N)C3CCCCC3)cs2)cc1 (stereo unspecified),u,-1.6%,-60.3*,x,x,u
CCCc1ccc(-c2cc(C(=O)NN3CCOCC3)c3ccccc3n2)cc1,19.9%,-1.7%[38.3 µM],-55.7*,12.4%,25.8%,i
CN1CCCC(CNC(=O)c2cnn(-c3nccc(-c4cccs4)n3)c2C2CC2)C1 (stereo unspecified),x,-1.3%,x,x,x,i
CCOC(=S)SCC(=O)Nc1nc(C)c(C)s1,x,3.2%,-7.1,104.0%,18.4µM*,u
CC(O)(C#CCN1CCCCC1)c1ccccc1 (stereo unspecified),2.6%,2.0%[38.3 µM],-1.9,-7.4%,8.5%,i
N#CCCC1CCCC=C1N(Cc1ccccc1)C(=O)C(Cl)Cl (stereo unspecified),-13.8%,-0.8%,x,3.8%,10.3µM*,i
O=C(/C=C/c1ccco1)Nc1ccccn1,-11.3%,u,58.6,5.17µM*,14.6µM*,i
COc1ccc(C=O)cc1COc1ccccc1F,2.4%,1.9%,55.7,u,13.6%,i
O=C(CCCN1C(=O)C(c2ccccc2)Oc2cccnc21)Nc1ccc(Br)cc1F (stereo unspecified),-8.1%,4.2%,x,x,x,i
COc1ccc(OC)c(CNS(=O)(=O)c2ccc3c(c2)oc(=O)n3C)c1,-10.5%,1.5%,x,x,x,i
CN(Cc1ccccc1OCCO)CC1CCCN(CCc2ccc(Cl)cc2)C1 (stereo unspecified),x,5.2%,-61.4*,7.5%,u,x
COc1ccc(-c2nc(N3CCN(S(=O)(=O)c4ccccc4)CC3)c3ccccc3n2)cc1,x,-0.9%,x,x,x,x
c1ccc2nc(N3CCCC3)c(N3CCCCC3)nc2c1,4.1%,12.3%,20.5,0.3%,20.6µM*,i
CCC(=O)OCC(=O)[C@@]1(OC(=O)CC)[C@H](C)C[C@H]2[C@H]3[C@H]([C@@H](O)C[C@@]21C)[C@@]1(C)C=CC(=O)C=C1C[C@H]3Cl,x,x,x,x,x,i
CCOC(=O)Nc1ccc(Oc2ccccc2)cc1,42.7%,3.7%,0.1,0.0%,8.2%,i
CCc1ccc(/C(C)=N\Nc2ccc([N+](=O)[O-])cc2)cc1,20.6%,7.4%,-12.2,14.6µM*,9.2µM*,i
CCOc1ccc(C2=Nc3ccccc3C(c3ccc(N4CCOCC4)cc3)=NN2)cc1,42.2%,u,-12.1,20.6µM*,16.4µM*,u
Cc1ccc(S(=O)(=O)CCC(=O)c2cccc([N+](=O)[O-])c2)cc1,u,-1.2%,-98.0*,2.1%,3.66µM*,u
O=C(N/N=C/c1sc(N2CCOCC2)nc1-c1ccccc1)c1cccc(S(=O)(=O)N2CCOCC2)c1,x,u,193.1,20.6µM*,u,i
SMILES,ATXN2 expr inh,PINK1 expr mod,IL-1B inflam inh,SW480 rereplic,MCF10A rereplic,S2 tox
COc1cccc(/C=C2\NC(=O)NC2=O)c1O,5.7%,-0.5%,-50.4*,-10.9%,-0.7%,i
Cc1ccc(/C=C/C(=O)c2ccccc2O)cc1,42.0%,-0.4%,-102.2*,u,u,i
Cc1cccc(C)c1-n1c(SCC(=O)N2CC(=O)Nc3ccccc32)nc2ccccc2c1=O,-12.8%,-0.7%,-11.0,x,8.5%,u
CCC(=O)C1=C(c2cccc(OC)c2)N(C(=O)CC)n2c(nnc2C2CCCCC2)S1,x,4.6%,x,x,x,x
CC1CCN(C2=NC(=O)/C(=C/c3cccc(O)c3)S2)CC1,24.5%,0.2%,-75.2*,-6.3%,1.9%,i
O=C1OCC/C1=C\c1ccccc1,-0.4%,-1.3%,-11.3,-4.6%,-31.9%,i
COc1cccc(CN(C)C(=O)c2cnn(-c3nccc(-c4ccc5c(c4)OCO5)n3)c2C)c1,x,-0.4%,x,x,x,i
O=C(CCN1CCN(C/C=C/c2ccccc2)CC1)Nc1ccc(Cl)cc1,-11.3%,-1.1%,i,u,u,i
COc1ccc(/C=N/Nc2ccccn2)cc1O,63.6%,-0.1%,-8.9,-5.6%,-2.9%,i
CC1=Nc2cc(C(=O)NC3CCCCC3)ccc2Sc2ccc(Cl)cc21,x,0.8%,x,x,x,x
CCOc1ccc(NS(=O)(=O)c2c(C)nc3sc(C)c(C)n3c2=O)cc1,x,0.4%,x,x,x,x
Cc1nc(SCC(=O)c2cc3ccccc3oc2=O)c(C#N)c(-c2ccccc2)c1C(=O)Nc1ccccc1,-14.0%,u,0.0,7.31µM*,u,i
CCn1nc(NC(=O)C2CCCO2)c2cc3cccc(C)c3nc21 (stereo unspecified),5.1%,-0.8%,x,18.4µM*,u,x
Cc1nc2ccc(-c3nc4ccccc4o3)cc2[nH]1,68.7%,-1.1%,197.3,-11.1%,5.5%,i
CCN(CC)C(=O)Nc1ccc(OCC(O)CNC(C)(C)C)c(C(C)=O)c1 (stereo unspecified),5.4%,x,x,x,x,i
Nc1ccc(-c2nc(-c3ccccc3)nc3ccccc23)cc1,-15.6%,3.8%,u,23.1µM*,16.4µM*,x
O=c1c(C(c2ccc(Br)cc2)c2c(O)nc3n(c2=O)CCCS3)c(O)nc2n1CCCS2,-6.8%,0.2%,19.9,-8.5%,-1.7%,i
COc1cccc(CCN2CCC(CNS(=O)(=O)c3cc(-c4cc(C)no4)ccc3C)CC2)c1,x,-0.7%,-61.8*,u,15.8%,u
CCOC(=O)C(=O)Cc1nc(OCc2ccccc2)cc(OCc2ccccc2)n1,5.4%,4.0%,7.2,14.5%,u,i
COCCn1c2c([n+](Cc3cnccn3)c1C)C(=O)c1ccccc1C2=O,0.0544µM*,x,x,x,x,x
Cc1ccccc1NC(=O)/C=C/c1ccc([N+](=O)[O-])s1,10µM*,3.7%,-102.4*,0.164µM*,1.64µM*,10µM*
